Where “and” joins values, the source holds several entries; their conditions need not be identical. Equal values may be shown once. A structure can be active in one record and inactive in another. Calls of active or inactive are those of the source. The calls were made as follows: active = hit-call score of the fitted dose curve at least 0.9, where 1 is the maximum; inactive = score below 0.9.
Read-out: not listed separately
Assay: BSK_4H_SRB: Viability Assessment in the BioMAP Diversity Plus: 4H Assay (AID 2283027);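 also: cells exposed to compound for 24 h before staining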;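 as to AC50: curves fitted both ways versus DMSO so AC50 may be loss or gain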
Settings: primary human endothelial cells (HUVEC)
Outline: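 Cytotoxicity readout: sulforhodamine B (0.1%) staining of total protein after 10% TCA fixation, measured at 560 nm in human umbilical vein endothelium at 24 h. DMSO set the baseline; fitting was bidirectional.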

Row | SMILES | AC50 | outcome
1 | O=S(=O)(Cl)C(F)(F)C(F)(F)C(F)(F)C(F)(F)C(F)(F)C(F)(F)C(F)(F)C(F)(F)F | 45.9 µM (active) | inactive
2 | C=C(C)C(=O)OCC(F)(F)C(F)(F)C(F)(F)C(F)F |  | inactive
3 | NC(=O)C(F)(F)C(F)(F)C(F)(F)C(F)(F)C(F)(F)C(F)(F)C(F)(F)F |  | inactive
4 | NC(=O)C(F)(F)C(F)(F)C(F)(F)C(F)F |  | inactive
5 | CCOC(C=C(C)CCC=C(C)C)OCC | 31 µM (active) | 

Read-out: Thrombomodulin, THBD (gene 7056)
Assay: BSK_3C_Thrombomodulin: BioMAP Diversity Plus: 3C Assay for Thrombomodulin Biomarker Activity (AID 2283029)
Settings: primary human endothelial cells (HUVEC); actives raise or lower the signal
Outline: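 Endothelial cells from umbilical vein are dosed with test chemical and incubated 24 h. Thrombomodulin is then quantified by ELISA, with DMSO serving as negative control and activity baseline.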

Row | SMILES | AC50 | outcome
6 | O=S(=O)(Cl)C(F)(F)C(F)(F)C(F)(F)C(F)(F)C(F)(F)C(F)(F)C(F)(F)C(F)(F)F | 30 µM (active) and 44.8 µM (active) | 
7 | C=C(C)C(=O)OCC(F)(F)C(F)(F)C(F)(F)C(F)F | 21.8 µM (active) | inactive
8 | NC(=O)C(F)(F)C(F)(F)C(F)(F)C(F)(F)C(F)(F)C(F)(F)C(F)(F)F |  | inactive
9 | NC(=O)C(F)(F)C(F)(F)C(F)(F)C(F)F |  | inactive
10 | CCOC(C=C(C)CCC=C(C)C)OCC | 3.97 µM (active) | 

Reference: PubChem BioAssay (EPA / NIEHS)
